Hits are enriched below; roughly 2.6% of the tested compounds scored in any of these assays.
Cruzain inh Det = cruzain (T. cruzi) inhibition with detergent. P25779. purified cruzain, Z-FR-AMC fluorescence, 0.01% Triton. Potency, µM, for the others: max response, negative = inhibition, actives largely listed as inhibitors. 0.43% of 200,000 active. AID 1478;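 further: plate controls were neutral wells for no effect and buffer without enzyme for full effect; nearly all actives have a fitted effect of over 40% in size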
Target sequence (P25779 123-467 limits assumed): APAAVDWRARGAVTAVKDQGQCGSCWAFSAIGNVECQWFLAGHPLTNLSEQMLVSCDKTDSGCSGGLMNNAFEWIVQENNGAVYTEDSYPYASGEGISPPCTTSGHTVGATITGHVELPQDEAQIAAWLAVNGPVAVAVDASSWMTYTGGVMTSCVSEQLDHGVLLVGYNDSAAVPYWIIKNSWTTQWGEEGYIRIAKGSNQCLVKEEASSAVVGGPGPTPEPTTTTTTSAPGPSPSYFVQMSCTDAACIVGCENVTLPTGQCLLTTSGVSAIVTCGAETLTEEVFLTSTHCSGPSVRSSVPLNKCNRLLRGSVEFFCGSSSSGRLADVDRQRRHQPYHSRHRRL
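Read-out: AMC fluorescence (360 nm excitation, 450 nm emission), four reads over 2 min, first-to-third difference used. Conditions: cruzain 1.5 nM, Z-FR-AMC 2 uM, pH 5.5 acetate, 5 mM DTT, 0.01% Triton X-100.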
Cruzain noTriton = blocks cruzain activity in detergent-free assay | P25779 | purified cruzain, Z-FR-AMC fluorescence, no detergent | Potency, µM, without a hit: max response, negative = inhibition, hits mostly inhibitors | 2.3% of 200,000 active;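 further: plate controls were enzyme without inhibitor for no effect and buffer without enzyme for full effect; nearly all actives have a fitted effect of over 40% in size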
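Purified cruzain at 1.5 nM, pre-incubated 15 min with compound at room temperature in 100 mM sodium acetate pH 5.5, 5 mM DTT, 0.00005% Triton X-100. Reaction started with 2 uM Z-FR-AMC; AMC fluorescence increase over 60 s gives rate.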
Numbers without * were called inactive; ? = inconclusive. The call rests on the fitted dose curve; in most records, active means well fitted curve in the direction sought with a large enough effect; inconclusive means small, poorly fitted or top-dose-only effect, or another doubt; inactive means no such curve, though single readings can be large; an effect the other way counts as inactive or inconclusive. Potency means the concentration at half of the fitted maximal effect.

SMILES	Cruzain inh Det	Cruzain noTriton
COc1ccc(OC)c(-n2cnnn2)c1	5%	2%
CCCCCC(=O)Nc1nc(C)c(-c2csc(Nc3ccccc3OC)n2)s1	-2%	13µM*
Cn1c(=O)oc2cc(S(=O)(=O)Nc3ccc(C(=O)O)cc3)ccc21	0%	-7%
Cn1c(=O)c(C(=O)NCCO)c(O)c2ccccc21	-2%	-2%
CCOc1cc(C2NN=C(c3ccc(C)cc3)S2)ccc1O (stereo not given)	-4%	4%
CCOC(=O)c1cc(C)n(CCc2ccccc2)c1C	-4%	1%
COC(=O)C1=C(C)N(C)C(=O)/C1=C\c1cccs1	-8%	-1%
O=C(CNC(=O)C1CCCCC1)Nc1ccccc1	-2%	-11%
O=C(NCc1ccc(Cl)cc1)c1cc2c(s1)-c1ccccc1SC2	-7%	-79%
Cc1ccc(C(=O)NC(=C(Cl)Cl)S(=O)(=O)c2ccc(C)cc2)cc1	-2%	11%
O=C(Cc1cccc2ccccc12)Nc1nnc(-c2cccc([N+](=O)[O-])c2)s1	0%	25µM*
COC(=O)c1cc2sc(Cl)cc2n1CC(=O)Nc1cc(OC)cc(OC)c1	-2%	18%
CCOC(=O)/C(=C\Nc1ccccc1C(F)(F)F)Sc1ncc(C(F)(F)F)cc1Cl	-3%	?
CCC1(C(=O)c2ccccc2)C(c2ccc([N+](=O)[O-])cc2)C1(C(=O)OC)C(=O)OC (stereo not given)	-6%	6%
CCN(Cc1ccccc1)Cc1c(O)ccc2c(=O)c(-c3ccccc3)c(C(F)(F)F)oc12	-3%	19%
COc1ccc(NC(=O)Cn2cc(S(=O)(=O)c3ccccc3)c(=O)c3cc(C)ccc32)cc1Cl	-4%	25µM*
COc1ccc(C(=O)NCC(=O)OCC(=O)NC(=O)NC2CCCCC2)cc1OC	-4%	-7%
COc1ccc(-c2cc(C(=O)Nc3ccc(C)cc3)no2)cc1	1%	20µM*
CCN(C(=O)COC(=O)CNC(=O)c1ccc(C)c(C)c1)C1CCS(=O)(=O)C1 (stereo not given)	25µM*	16µM*
O=C(CC1Nc2cccc3cccc(c23)NC1=O)Nc1ccc(F)cc1 (stereo not given)	-11%	-7%
COc1ccccc1NC(=O)c1sc2ncn(Cc3cccc4ccccc34)c(=O)c2c1C	13%	7.9µM*
CCCCC[C@H](O)/C=C/[C@@H]1[C@@H](C/C=C\CCCC(=O)O)[C@@H](O)C[C@H]1O	0%	?
CC(C)(C)Cn1c(=O)[nH]c(=O)c2cc([N+](=O)[O-])cnc21	-3%	-3%
O=C(c1ccc(-c2ccc([N+](=O)[O-])cc2)o1)N1CCCCC1	-7%	-5%
Cc1ccccc1Nc1nc(Nc2ccccc2C)nc(SC2=NCCS2)n1	4%	?
SMILES	Cruzain inh Det	Cruzain noTriton
COc1ccc(OC)c(NS(=O)(=O)Cc2ccccc2)c1	-2%	32µM*
O=C(COC(=O)/C=C/c1ccccc1)Nc1cc(C(F)(F)F)ccc1N1CCOCC1	-2%	-2%
COc1cc2c(cc1OC)[C@@]13CCN4CC5=CCO[C@H](CC(=O)O)[C@@H]([C@H]1N2)[C@H]5C[C@H]43	5%	-1%
COC(=O)c1c(NC(=O)Cn2cnc([N+](=O)[O-])n2)sc2c1CCC(C)C2 (stereo not given)	-6%	5%
C[C@@H]1Nc2ccc(Cl)cc2S(=O)(=O)N1	-4%	1%
O=C(O)CCC[C@H](O)\C=C/C=C/C=C/[C@H](O)C/C=C\CCCCCO	5%	-10%
COc1ccc(CNC(=O)CN2C(=O)COc3ccc(S(=O)(=O)N4CCOCC4)cc32)cc1	1%	2%
CCCOc1ccc(/C=N/Nc2ccccc2[N+](=O)[O-])c(O)c1	-6%	10µM*
CCOC(=O)c1c(NC(=O)CSc2nnc(CNc3ccc(OC)cc3)n2C)sc(C)c1C	1%	?
CCOC(=O)c1ccc(NC(=O)CSc2ncc(S(=O)(=O)c3ccc(C)c(Cl)c3)c(=O)[nH]2)cc1	28µM*	?
Cc1cccc(C)c1N=C1NN=C(c2ccccc2F)CS1	-6%	?
O=C(Nc1cccc2ccccc12)NC1CCCc2ccccc21 (stereo not given)	8%	13µM*
O=P(O)(O)C(Cl)(Cl)P(=O)(O)O	3%	7%
COc1ccc([N+](=O)[O-])cc1NC(C)C	-4%	-5%
CCOC(=O)C1=C(O)C(=O)N(c2ccc(S(N)(=O)=O)cc2)C1c1ccc(OC)cc1 (stereo not given)	1%	-1%
CCN(CC)S(=O)(=O)c1cc(NS(=O)(=O)c2cc(Cl)ccc2Cl)ccc1C	-10%	-22%
CC(=C/c1ccccc1)/C=C1/SC(N2CCOCC2)=NC1=O	-9%	-4%
Cc1ccc(NC(=O)c2cc(C(=O)c3cc(Cl)ccc3O)cn(-c3ccc(C)cc3)c2=O)cc1	-2%	5µM*
CCS(=O)(=O)c1ccc2oc(Nc3ccc(C(C)C)cc3)nc2c1	-4%	-16%
CCOC(=O)C(=O)c1csc(NC(=O)COc2ccc(N(C)S(=O)(=O)c3ccc(F)cc3)cc2)n1	-3%	-4%
CCOC(=O)Cc1csc(N/N=C\c2cccc(Br)c2)n1	-23%	32µM*
Cc1cc(=O)oc2c(O)c(O)ccc12	-12%	-19%
COc1ccccc1Nc1nc(-c2sc(NC(=O)CC(C)C)nc2C)cs1	-2%	?
COc1ccccc1-c1cc(-c2cc(Cl)ccc2O)n[nH]1	1%	25µM*
CC(=O)C1=C(C)N(Cc2ccco2)C(=O)C1(NC(=O)C1CCCCC1)C(F)(F)F (stereo not given)	1%	-1%
SMILES	Cruzain inh Det	Cruzain noTriton
CCc1ccccc1NC(=O)C1c2ccccc2Oc2ccccc21	-2%	25µM*
COc1ccc(CC(=O)NCc2ccccc2)cc1S(=O)(=O)N1CCOCC1	2%	0%
COc1ccc(N2C(=O)CS(=O)(=O)C23C(=O)N(Cc2ccccc2)c2ccccc23)cc1 (stereo not given)	-3%	3.2µM*
COc1cc(Cl)c(C)cc1NC(=O)CN1c2ccccc2S(=O)(=O)c2ccccc21	-6%	25µM*
C=C(C)CN(CC)c1nc(N)c2c(N)nc3c(c2c1C#N)CC(=O)N3C12CC3CC(CC(C3)C1)C2	-3%	4µM*
CCOc1ccc(OCC)c(Nc2ccc3cc(S(=O)(=O)N4CCCC4)ccc3n2)c1	0%	-16%
Cc1ccc(-c2nc3ccccc3s2)cc1NC(=S)NC(=O)/C=C/c1ccco1	0%	16µM*
CCOC(=O)C1C(C)=C(Nc2ccc(OC)cc2)C(=O)N1c1ccc(OC)cc1 (stereo not given)	-2%	13µM*
CCCCn1c(=O)c(C(=O)c2ccccc2)nc2ccccc21	-4%	7%

Screening data deposited in PubChem BioAssay by National Center for Advancing Translational Sciences (NCATS).
